# Assay results from the supplement of paper PMC12282887.
# ± gives the standard deviation of the averaged measurements.
# Key:
# Assay in all cases: promoter activity interaction Z-score (Lux/OD deviation from empty-vector control); higher = stronger promoter induction by the compound
# [1] = test system: E. coli BW25113 acrABp lux reporter
# Procedure, shortened: (§1)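 At 37°C, E. coli BW25113 reporter cultures in 40 µl LB Lennox in 384-well plates were read for OD600 and luminescence every 30 min for 12 h. Windows were 0–8 h for wild type and 1–9 h for deletion strains, and wells under 10% of the median growth value were removed. The score is the Z-transformed residual of growth-normalised luminescence against a control fit.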
# [2] = test system: E. coli BW25113 micFp lux reporter
# Procedure, shortened: as §1
# [3] = test system: E. coli BW25113 ompFp lux reporter
# Procedure, shortened: as §1
# [4] = test system: E. coli BW25113 robp lux reporter
# Procedure, shortened: as §1
# [5] = test system: E. coli BW25113 soxSp lux reporter
# Procedure, shortened: as §1
# [6] = test system: E. coli BW25113 tolCp lux reporter
# Procedure, shortened: as §1
# [7] = 13.5 µg/ml, genetic background: wild type
# [8] = 13.5 µg/ml, genetic background: ΔmarA
# [9] = 13.5 µg/ml, genetic background: Δrob
# [10] = 13.5 µg/ml, genetic background: ΔsoxS
# [11] = 26.9 µg/ml, genetic background: wild type
# [12] = 26.9 µg/ml, genetic background: ΔmarA
# [13] = 26.9 µg/ml, genetic background: Δrob
# [14] = 26.9 µg/ml, genetic background: ΔsoxS
# [15] = 53.9 µg/ml, genetic background: wild type
# [16] = 53.9 µg/ml, genetic background: ΔmarA
# [17] = 53.9 µg/ml, genetic background: Δrob
# [18] = 53.9 µg/ml, genetic background: ΔsoxS
# [19] = 107.7 µg/ml, genetic background: wild type
# [20] = 107.7 µg/ml, genetic background: ΔmarA
# [21] = 107.7 µg/ml, genetic background: Δrob
# [22] = 107.7 µg/ml, genetic background: ΔsoxS
compound,measurement,setting,value
CC(=O)O[C@H]1C[C@@]2(C)[C@@H](C[C@@H](O)[C@H]3[C@@]4(C)CC[C@@H](O)[C@@H](C)[C@@H]4CC[C@@]32C)/C1=C(\CCC=C(C)C)C(=O)O [Fusidic acid],promoter activity interaction Z-score,[1]; [7],-0.2451 ± 0.00049
same,promoter activity interaction Z-score,[1]; [8],0.318 ± 0.51
same,promoter activity interaction Z-score,[1]; [9],0.252 ± 0.008
same,promoter activity interaction Z-score,[1]; [10],0.129 ± 0.4
same,promoter activity interaction Z-score,[1]; [11],0.0211 ± 0.13
same,promoter activity interaction Z-score,[1]; [12],0.239 ± 0.78
same,promoter activity interaction Z-score,[1]; [13],0.206 ± 0.18
same,promoter activity interaction Z-score,[1]; [14],0.227 ± 0.21
same,promoter activity interaction Z-score,[1]; [15],0.215 ± 0.26
same,promoter activity interaction Z-score,[1]; [16],-0.794 ± 0.83
same,promoter activity interaction Z-score,[1]; [17],0.292 ± 0.025
same,promoter activity interaction Z-score,[1]; [18],0.624 ± 0.086
same,promoter activity interaction Z-score,[1]; [19],0.448 ± 0.38
same,promoter activity interaction Z-score,[1]; [20],-0.757 ± 0.87
same,promoter activity interaction Z-score,[1]; [21],0.221 ± 0.22
same,promoter activity interaction Z-score,[1]; [22],0.66 ± 0.14
same,promoter activity interaction Z-score,[2]; [7],-0.214 ± 0.048
same,promoter activity interaction Z-score,[2]; [8],-0.0141 ± 0.037
same,promoter activity interaction Z-score,[2]; [9],-0.006 ± 0.044
same,promoter activity interaction Z-score,[2]; [10],-0.317 ± 0.02
same,promoter activity interaction Z-score,[2]; [11],-0.0316 ± 0.083
same,promoter activity interaction Z-score,[2]; [12],0.0308 ± 0.044
same,promoter activity interaction Z-score,[2]; [13],0.011 ± 0.0025
same,promoter activity interaction Z-score,[2]; [14],-0.033 ± 0.14
same,promoter activity interaction Z-score,[2]; [15],0.0882 ± 0.31
same,promoter activity interaction Z-score,[2]; [16],-0.146 ± 0.084
same,promoter activity interaction Z-score,[2]; [17],0.0235 ± 0.18
same,promoter activity interaction Z-score,[2]; [18],0.413 ± 0.28
same,promoter activity interaction Z-score,[2]; [19],-0.681 ± 0.064
same,promoter activity interaction Z-score,[2]; [20],-0.356 ± 0.068
same,promoter activity interaction Z-score,[2]; [21],-0.293 ± 0.013
same,promoter activity interaction Z-score,[2]; [22],-0.184 ± 0.18
same,promoter activity interaction Z-score,[3]; [7],-0.312 ± 0.41
same,promoter activity interaction Z-score,[3]; [8],0.0814 ± 0.3
same,promoter activity interaction Z-score,[3]; [9],0.107 ± 0.54
same,promoter activity interaction Z-score,[3]; [10],-0.462 ± 0.18
same,promoter activity interaction Z-score,[3]; [11],-0.129 ± 0.58
same,promoter activity interaction Z-score,[3]; [12],0.219 ± 0.59
same,promoter activity interaction Z-score,[3]; [13],0.223 ± 0.2
same,promoter activity interaction Z-score,[3]; [14],-0.211 ± 0.02
same,promoter activity interaction Z-score,[3]; [15],-0.237 ± 0.057
same,promoter activity interaction Z-score,[3]; [16],-0.149 ± 0.12
same,promoter activity interaction Z-score,[3]; [17],-0.602 ± 0.36
same,promoter activity interaction Z-score,[3]; [18],-0.00876 ± 0.4
same,promoter activity interaction Z-score,[3]; [19],-1.9 ± 0.91
same,promoter activity interaction Z-score,[3]; [20],-1.77 ± 0.15
same,promoter activity interaction Z-score,[3]; [21],-2.39 ± 0.61
same,promoter activity interaction Z-score,[3]; [22],-1.36 ± 0.43
same,promoter activity interaction Z-score,[4]; [7],-0.978 ± 0.39
same,promoter activity interaction Z-score,[4]; [8],-0.301 ± 0.26
same,promoter activity interaction Z-score,[4]; [9],0.242 ± 0.41
same,promoter activity interaction Z-score,[4]; [10],-0.23 ± 0.61
same,promoter activity interaction Z-score,[4]; [11],-0.593 ± 0.31
same,promoter activity interaction Z-score,[4]; [12],-0.113 ± 0.0094
same,promoter activity interaction Z-score,[4]; [13],0.3 ± 0.32
same,promoter activity interaction Z-score,[4]; [14],0.424 ± 1.6
same,promoter activity interaction Z-score,[4]; [15],-1.1 ± 0.35
same,promoter activity interaction Z-score,[4]; [16],-0.572 ± 0.84
same,promoter activity interaction Z-score,[4]; [17],-0.82 ± 0.47
same,promoter activity interaction Z-score,[4]; [18],-0.24 ± 0.27
same,promoter activity interaction Z-score,[4]; [19],-2.27 ± 0.22
same,promoter activity interaction Z-score,[4]; [20],-1.34 ± 0.73
same,promoter activity interaction Z-score,[4]; [21],-1.46 ± 0.021
same,promoter activity interaction Z-score,[4]; [22],-1.76 ± 0.91
same,promoter activity interaction Z-score,[5]; [7],-0.189 ± 0.017
same,promoter activity interaction Z-score,[5]; [8],0.127 ± 0.11
same,promoter activity interaction Z-score,[5]; [9],0.138 ± 0.11
same,promoter activity interaction Z-score,[5]; [10],0.0742 ± 0.26
same,promoter activity interaction Z-score,[5]; [11],-0.0314 ± 0.05
same,promoter activity interaction Z-score,[5]; [12],0.331 ± 0.089
same,promoter activity interaction Z-score,[5]; [13],0.221 ± 0.14
same,promoter activity interaction Z-score,[5]; [14],0.0543 ± 0.37
same,promoter activity interaction Z-score,[5]; [15],0.0312 ± 0.095
same,promoter activity interaction Z-score,[5]; [16],0.0894 ± 0.086
same,promoter activity interaction Z-score,[5]; [17],0.0824 ± 0.045
same,promoter activity interaction Z-score,[5]; [18],0.2418 ± 0.00036
same,promoter activity interaction Z-score,[5]; [19],0.133 ± 0.093
same,promoter activity interaction Z-score,[5]; [20],0.303 ± 0.013
same,promoter activity interaction Z-score,[5]; [21],0.683 ± 0.014
same,promoter activity interaction Z-score,[5]; [22],1.13 ± 0.34
same,promoter activity interaction Z-score,[6]; [7],0.0553 ± 0.57
same,promoter activity interaction Z-score,[6]; [8],0.818 ± 0.39
same,promoter activity interaction Z-score,[6]; [9],0.166 ± 0.013
same,promoter activity interaction Z-score,[6]; [10],0.269 ± 0.96
same,promoter activity interaction Z-score,[6]; [11],-0.129 ± 0.34
same,promoter activity interaction Z-score,[6]; [12],0.688 ± 0.72
same,promoter activity interaction Z-score,[6]; [13],-0.187 ± 0.52
same,promoter activity interaction Z-score,[6]; [14],0.868 ± 0.14
same,promoter activity interaction Z-score,[6]; [15],0.388 ± 0.25
same,promoter activity interaction Z-score,[6]; [16],-0.396 ± 0.26
same,promoter activity interaction Z-score,[6]; [17],-0.151 ± 1.6
same,promoter activity interaction Z-score,[6]; [18],-0.374 ± 0.68
same,promoter activity interaction Z-score,[6]; [19],-1.44 ± 0.11
same,promoter activity interaction Z-score,[6]; [20],-0.24 ± 0.18
same,promoter activity interaction Z-score,[6]; [21],-0.656 ± 0.49
same,promoter activity interaction Z-score,[6]; [22],0.133 ± 0.45
